Htt clearance: compounds clearing mutant huntingtin protein. HeLa Exon1htt(103Q)mCFP, aggregate imaging; zero = plate's median compound well. inhibition, % at 1.5 µM. 47,000 compounds, 0.42% hits. AID 853;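 active means inhibition of aggregate fluorescence above about 70%, also judged a hit by eye on the cell image, limit read from the data, passing the limit was not always enough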;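 further: cells exposed to compound for three days before fixation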
M1 agonist: activates the M1 muscarinic receptor | CHO-M1 cells, Fluo-4 calcium fluorescence, agonist mode; stronger effect = higher value | B-score at 10 µM | 64,000 compounds, 3% hits | AID 626;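 active means fluorescence rise, raw or as B-score row- and column-corrected plate score, outside the 99.7% band of its plate's samples, either direction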
M1 antag: blocks the rat M1 muscarinic receptor response to acetylcholine; P08482; CHO-M1 cells, Fluo-4 calcium, ACh EC80 antagonist mode; stronger effect = lower value; B-score at 10 µM; 64,000 compounds, 3.4% hits; AID 628;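 active means calcium fluorescence response, raw or row-and-column corrected B-score, differing from the plate sample mean either way at a set confidence level, mostly lower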
Target sequence (P08482 whole entry, looked up): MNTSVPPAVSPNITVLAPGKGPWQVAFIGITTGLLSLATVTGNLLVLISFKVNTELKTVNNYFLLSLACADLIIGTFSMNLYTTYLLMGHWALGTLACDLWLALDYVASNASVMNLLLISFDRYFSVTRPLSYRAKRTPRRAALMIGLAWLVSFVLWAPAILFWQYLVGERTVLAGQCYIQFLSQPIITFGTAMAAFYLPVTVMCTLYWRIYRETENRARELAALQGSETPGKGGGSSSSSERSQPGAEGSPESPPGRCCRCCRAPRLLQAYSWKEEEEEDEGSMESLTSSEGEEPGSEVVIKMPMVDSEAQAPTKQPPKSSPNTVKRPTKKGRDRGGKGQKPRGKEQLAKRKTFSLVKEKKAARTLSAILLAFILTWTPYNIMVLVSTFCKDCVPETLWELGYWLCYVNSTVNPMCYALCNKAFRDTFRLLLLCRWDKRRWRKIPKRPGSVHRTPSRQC
D1 allo mod: allosterically modulates the human D1 dopamine receptor; P21728; HEK293 D1, CRE-luciferase, dopamine EC30 potentiation; actives deviate in either direction; B-score at 10 µM; 58,000 compounds, 5.9% hits;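 active means luminescence count or its row- and column-corrected plate score outside the 99.7% band of the plate's sample wells, on either side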
D1 PAM confirm: confirmation of human D1 dopamine receptor allosteric modulators | shares compounds with D1 allo mod | HEK293 D1 CRE-luciferase, dopamine EC30 potentiation; stronger effect = higher value | luminescence at 10 µM | 2,200 compounds, 88% hits | AID 642;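 active means luminescence in either of two replicates above the same-plate mean plus 3 SD of the low-dose dopamine control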
D1 no dopamine: D1 (human) signaling in absence of dopamine; HEK293 D1 CRE-luciferase, luminescence, no dopamine; stronger effect = higher value; luminescence at 10 µM; 1,900 compounds, 0.8% hits; AID 646; shares compounds with D1 allo mod; in the data active means luminescence above about 3900
Isoprot counter: counter-screen for D1 modulators: isoproterenol response in HEK293 cells; shares compounds with D1 allo mod; HEK293 D1 CRE-luciferase, isoproterenol EC30 counter-screen; stronger effect = higher value; luminescence at 10 µM; 2,200 compounds, 63% hits; AID 647;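 active means luminescence in either replicate above plate mean of wells with a partly effective reference agonist dose plus 3 SD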;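 further: isoproterenol raises cAMP through native beta-adrenoceptor Gs so signal bypasses D1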
Each line names hits and unclear results; the compound was inactive in the other large screens (follow-up assays come after a bar, where shown). An excerpt weighted towards active compounds, which were near 9.1% of everything screened.

O=C(CSc1nc2c(c(=O)n1-c1ccc(F)cc1)SCC2)N1CCCC1	none
CCCNC(=O)NC(=O)CSc1ccc2c(c1)OCCO2	none (no result: M1 agonist, M1 antag, D1 allo mod)
COc1ccc(CCN(C(=O)c2ccc(F)cc2)C2=CC3CCC(C2)N3C)cc1OC (configuration not stated)	none (no result: Htt clearance)
COCCNC(=O)C(c1ccccc1C)N(CCOC)C(=O)Cn1nnc2ccccc21 (configuration not stated)	none
c1csc(CNc2ncnc3sccc23)c1	none (no result: Htt clearance, M1 agonist, M1 antag)
COc1ccc(-c2cn3c(C)c(C(=O)NCc4ccc5c(c4)OCO5)sc3n2)cc1	none (no result: Htt clearance)
CCCNc1ncnc2nc[nH]c12	none (no result: Htt clearance, D1 allo mod)
Cn1c(=O)n(C)c2cc(S(=O)(=O)NCc3ccco3)ccc21	D1 allo mod 2.4 (no result: Htt clearance) | D1 PAM confirm inactive | D1 no dopamine inactive | Isoprot counter inactive
Cc1ccccc1OCCCC(=O)Nc1ccc(N2CCOCC2)cc1	none (no result: Htt clearance, D1 allo mod)
COc1ccc(OC)c(C(=O)CSc2nnc(Cc3cccs3)n2CCc2ccccc2)c1	none (no result: M1 agonist, M1 antag, D1 allo mod)
COC(=O)c1cc(NC2c3ncccc3C(=O)N2Cc2ccccc2)cc(C(=O)OC)c1 (configuration not stated)	D1 allo mod 18.7 (no result: Htt clearance) | D1 PAM confirm 20824 | D1 no dopamine inactive | Isoprot counter 5104
Cc1nn(C)cc1/C=N/O	none (no result: Htt clearance)
c1ccc(-c2n[nH]nc2-c2ccccc2)cc1	D1 allo mod 16.9 | D1 PAM confirm 18456 | Isoprot counter 3416
CC(OC(=O)c1ccccc1NCc1ccco1)C(=O)Nc1ncc(Cl)cc1Cl (configuration not stated)	none (no result: Htt clearance)
CCC(C)Sc1nc2c(c(=O)[nH]c(=O)n2C)n1CCc1ccccc1 (configuration not stated)	D1 allo mod 21 | D1 PAM confirm 20608 | D1 no dopamine inactive | Isoprot counter 6900
CCOc1cccc(N(C(=O)Cc2cccs2)C(C(=O)NC2CCCCC2)c2cccn2C)c1 (configuration not stated)	none (no result: M1 agonist, M1 antag, D1 allo mod)
Cc1cc(C)n2nc3nc4c(cc3c2n1)CCCC4	none (no result: Htt clearance, D1 allo mod)
O=C(CCCn1c(=O)c2ccccc2n(Cc2ccccc2)c1=O)NCc1ccco1	D1 allo mod 3 | D1 PAM confirm 8576 | D1 no dopamine inactive | Isoprot counter 2992
Cc1c(C(=O)OCC(C)C)[nH]c2c1C(=O)CC(c1ccco1)C2 (configuration not stated)	D1 allo mod 5.84 | D1 PAM confirm 12056 | D1 no dopamine inactive | Isoprot counter inactive
Cn1c(=O)c2c(nc(SCCCC#N)n2Cc2c(F)cccc2Cl)n(C)c1=O	D1 allo mod 5.83 (no result: Htt clearance) | D1 PAM confirm 7192 | D1 no dopamine inactive | Isoprot counter 3908
COc1cc2c(cc1OC)-c1cc(NC3CC3)nc(=O)n1CC2	D1 allo mod 5.67 (no result: Htt clearance) | D1 PAM confirm 14400 | D1 no dopamine inactive | Isoprot counter 11944
COc1ccc(OC)c(NC2c3ncccc3C(=O)N2Cc2ccco2)c1 (configuration not stated)	D1 allo mod 8.7 (no result: Htt clearance) | D1 PAM confirm 11124 | Isoprot counter 3236
COc1ccccc1N1CCN(C(=O)C2CC=CCC2C(=O)O)CC1 (configuration not stated)	none
CCOC(=O)Cn1c(=O)oc2cc(S(=O)(=O)NCCc3ccc(C)cc3)ccc21	none (no result: D1 allo mod)
CCCCOc1ccc(Cl)cc1CSc1nnc(CC)n1N	none (no result: D1 allo mod)
CCOC(=O)c1cc(CC)sc1NC(=O)COC	D1 allo mod 11.9 | D1 PAM confirm 17728 | D1 no dopamine inactive | Isoprot counter 4120
Cc1cccc2cc(CN(CC3CCCO3)S(=O)(=O)c3ccccc3)c3nnnn3c12 (configuration not stated)	none (no result: Htt clearance)
CCOC(=O)C1CCN(C(=O)c2ccco2)CC1	D1 allo mod 4.4 | D1 PAM confirm inactive | D1 no dopamine inactive | Isoprot counter inactive
O=C1CC(c2ccsc2)c2cc3c(cc2N1)OCCO3 (configuration not stated)	D1 allo mod 5.8 (no result: Htt clearance) | D1 PAM confirm 14472 | D1 no dopamine inactive | Isoprot counter inactive
Cc1ccc(Cn2c(CN(C)Cc3ccccc3)nc3c2c(=O)n(C)c(=O)n3C)cc1	D1 allo mod 4.93 (no result: Htt clearance) | D1 PAM confirm 8728 | D1 no dopamine inactive | Isoprot counter 3552
O=C(Cn1cc2c(n1)CCCCC2)NCCCN1CCOCC1	D1 allo mod 2.6 (no result: Htt clearance) | D1 PAM confirm inactive | D1 no dopamine inactive | Isoprot counter inactive
C=CCOC(=O)C1=C(C)Nc2nnnn2C1c1cccs1 (configuration not stated)	none (no result: M1 agonist, M1 antag, D1 allo mod)
CC(=O)N1CN(CCCn2ccnc2)Cc2c1sc1c2CCCC1	none (no result: Htt clearance, D1 allo mod)
CCCc1nnc2n1N=C(c1ccc(OC)c(OC)c1)CS2	D1 allo mod 25.8 (no result: Htt clearance) | D1 PAM confirm 22008 | Isoprot counter 15456
Cn1c(=O)c2c(nc(NCc3ccc4c(c3)OCO4)n2Cc2ccccc2F)n(C)c1=O	D1 allo mod 4.7 (no result: Htt clearance) | D1 PAM confirm 6940 | D1 no dopamine inactive | Isoprot counter 4792
c1ccc(N2CCN(c3ncnc4c3oc3ccccc34)CC2)cc1	none
COCCN(CCOC)Cc1cc(=O)oc2cc3c(cc12)CCC3	D1 allo mod 2.4 (no result: M1 agonist, M1 antag) | D1 PAM confirm 9280 | Isoprot counter 2844
CC(=O)Nc1ccc(C(=O)NC(CC(=O)O)c2ccc(Cl)cc2)cc1 (configuration not stated)	none (no result: M1 agonist, M1 antag, D1 allo mod)
Cc1c(-c2ccccc2)nc(N)c(C#N)c1-c1ccco1	D1 allo mod 5 | D1 PAM confirm 15044 | D1 no dopamine inactive | Isoprot counter inactive
COC(=O)c1[nH]c2ccccc2c1NC(=O)CN1CCCCCC1	none
CCn1c(SCC#N)nc2c(c1=O)C1(CCCC1)Cc1ccccc1-2	D1 allo mod 2.5 | D1 PAM confirm 7420 | Isoprot counter inactive
COc1ccc(N/C=C2\CCOC2=O)cc1	D1 allo mod 3.2 (no result: Htt clearance) | D1 PAM confirm inactive | D1 no dopamine inactive | Isoprot counter inactive
OC(COc1ccc2c(c1)CCC2)Cn1cnc2ccccc21 (configuration not stated)	none (no result: M1 agonist, M1 antag, D1 allo mod)
O=c1c(-c2ccc(F)cc2)coc2cc(O)ccc12	none (no result: Htt clearance)
O=C(CCN1C(=O)COc2ccccc21)NCc1cccs1	none (no result: Htt clearance)
CCCCCCn1c(SCCCC)nc2c1c(=O)[nH]c(=O)n2C	D1 allo mod 11 | D1 PAM confirm 26000 | D1 no dopamine inactive | Isoprot counter 4836
Cc1cc(OCc2nn[nH]n2)c2c(C)c(Cc3ccccc3)c(=O)oc2c1	none
CC(=O)Oc1cc2c(C(C)=O)coc2c2ccccc12	none
CCCc1nc(N2CCOCC2)c(C#N)c2c1CCCC2	D1 allo mod 6.5 (no result: Htt clearance) | D1 PAM confirm 7888 | D1 no dopamine inactive | Isoprot counter inactive
N#CC1=C(N)N(c2ccc(Oc3ccccc3)cc2)C(=O)C1	none (no result: Htt clearance)
